Measurements as given in PubChem BioAssay AID1159580 (chemical genetic matrix, 2015).
Out of some 5,500 compounds screened, about 2,000 (36%) were called active. About 18% were inconclusive and are not listed. No stated cut-off is given here; in the data, active means normalized growth mostly below about 0.91 (no sharp cut-off); inconclusive means no clear call, values can overlap the other calls; inactive means mostly above about 0.92. Some of the results follow.

Assay: chemical genetic growth profiling, strain panel (AID 1159580);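 further: tested at 20 µM; growth read once vehicle control cultures reached saturation at 30 °C; 1 = growth at the plate median or of vehicle wells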
Details: S. cerevisiae deletion strains, growth OD

Measured: normalized growth

NC(Cc1ccc(N(CCCl)CCCl)cc1)C(=O)O (stereo not given)
inactive: locus YAL013W, strain DEP1, stronger effect = lower value 0.981 | locus YAL040C, strain CLN3, stronger effect = lower value 0.995 | locus YCL061C, strain MRC1 (second series), stronger effect = lower value 0.996 | locus YDR150W, strain NUM1, stronger effect = lower value 1.01 | locus YDR363W, strain ESC2, stronger effect = lower value 0.986 | locus YER002W, strain NOP16, stronger effect = lower value 0.974 | locus YGR078C, strain PAC10, stronger effect = lower value 0.976 | locus YJR075W, strain HOC1, stronger effect = lower value 1 | locus YMR263W, strain SAP30, stronger effect = lower value 0.997 | locus YMR307W, strain GAS1, stronger effect = lower value 1 | locus YNL153C, strain GIM3, stronger effect = lower value 1.04 | locus YNL175C, strain NOP13, stronger effect = lower value 0.977 | locus YNL197C, strain WHI3, stronger effect = lower value 0.983 | locus YNL224C, strain SQS1, stronger effect = lower value 1.01 | locus YOR083W, strain WHI5 (second series), stronger effect = lower value 0.993

OCCc1ccccc1
inactive: locus YAL021C, strain ccr4, stronger effect = lower value 0.971 | locus YAL026C, strain drs2, stronger effect = lower value 0.98 | locus YAL030W, strain snc1, stronger effect = lower value 0.968 | locus YBL061C, strain skt5, stronger effect = lower value 0.985 | locus YBR009C, strain hhf1, stronger effect = lower value 0.976 | locus YBR023C, strain chs3, stronger effect = lower value 0.992 | locus YBR171W, strain sec66, stronger effect = lower value 0.968 | locus YBR231C, strain swc5, stronger effect = lower value 0.989 | locus YBR279W, strain paf1, stronger effect = lower value 0.989 | locus YCL011C, strain gbp2, stronger effect = lower value 0.989 | locus YCL016C, strain dcc1, stronger effect = lower value 0.994 | locus YCL061C, strain MRC1, stronger effect = lower value 0.994 | locus YCL069W, strain vba3, stronger effect = lower value 0.99 | locus YCR088W, strain abp1, stronger effect = lower value 0.983 | locus YDL005C, strain med2, stronger effect = lower value 0.989 | locus YDL040C, strain nat1, stronger effect = lower value 0.999 | locus YDR001C, strain nth1, stronger effect = lower value 0.974 | locus YDR069C, strain doa4, stronger effect = lower value 0.981 | locus YDR137W, strain rgp1, stronger effect = lower value 0.948 | locus YDR159W, strain sac3, stronger effect = lower value 0.98 | locus YDR195W, strain ref2 0.947 | locus YDR297W, strain sur2, stronger effect = lower value 0.984 | locus YDR334W, strain swr1, stronger effect = lower value 0.94 | locus YDR335W, strain msn5, stronger effect = lower value 0.982 | locus YDR392W, strain spt3, stronger effect = lower value 0.999 | locus YEL003W, strain gim4, stronger effect = lower value 0.981 | locus YEL037C, strain rad23, stronger effect = lower value 0.986 | locus YEL061C, strain CIN8 (second series), stronger effect = lower value 0.977 | locus YER015W, strain faa2, stronger effect = lower value 0.987 | locus YER016W, strain bim1, stronger effect = lower value 0.99 | locus YER111C, strain swi4, stronger effect = lower value 0.982 | locus YER155C, strain BEM2 (second series), stronger effect = lower value 0.975 | locus YFR010W, strain ubp6, stronger effect = lower value 0.973 | locus YGL167C, strain pmr1, stronger effect = lower value 0.99 | locus YGL173C, strain kem1, stronger effect = lower value 0.957 | locus YGL227W, strain vid30, stronger effect = lower value 0.971 | locus YGL240W, strain doc1, stronger effect = lower value 0.977 | locus YGL253W, strain hxk2, stronger effect = lower value 0.986 | locus YHR013C, strain ard1, stronger effect = lower value 0.99 | locus YHR027C, strain rpn1, stronger effect = lower value 0.961 | locus YHR030C, strain SLT2, stronger effect = lower value 0.97 | locus YHR079C, strain IRE1, stronger effect = lower value 0.951 | locus YHR142W, strain chs7, stronger effect = lower value 0.972 | locus YJL092W, strain hpr5, stronger effect = lower value 0.988 | locus YJL095W, strain BCK1 (second series), stronger effect = lower value 0.986 | locus YJL095W, strain BCK1, stronger effect = lower value 1.02 | locus YJL115W, strain asf1, stronger effect = lower value 0.976 | locus YJL129C, strain trk1, stronger effect = lower value 1.03 | locus YJL154C, strain vps35, stronger effect = lower value 0.969 | locus YJL164C, strain tpk1, stronger effect = lower value 1 | locus YJL166W, strain qcr8, stronger effect = lower value 0.989 | locus YJL187C, strain SWE1, stronger effect = lower value 0.987 | locus YJR066W, strain TOR1, stronger effect = lower value 0.952 | locus YKL160W, strain elf1, stronger effect = lower value 0.996 | locus YKR026C, strain gcn3, stronger effect = lower value 0.983 | locus YKR091W, strain srl3, stronger effect = lower value 0.994 | locus YLL001W, strain dnm1, stronger effect = lower value 0.999 | locus YLL026W, stronger effect = lower value 0.97 | locus YLL041C, strain sdh2, stronger effect = lower value 0.984 | locus YLR027C, strain aat2, stronger effect = lower value 0.965 | locus YLR113W, strain HOG1, stronger effect = lower value 1.01 | locus YLR221C, strain rsa3, stronger effect = lower value 0.982 | locus YLR258W, strain gsy2, stronger effect = lower value 0.992 | locus YLR262C, strain YPT6 (second series), stronger effect = lower value 0.961 | locus YLR320W, strain mms22, stronger effect = lower value 0.987 | locus YLR342W, strain FKS1, stronger effect = lower value 0.988 | locus YLR357W, strain rsc2, stronger effect = lower value 1 | locus YLR370C, strain arc18, stronger effect = lower value 0.988 | locus YLR384C, strain iki3, stronger effect = lower value 0.979 | locus YML120C, strain ndi1, stronger effect = lower value 0.995 | locus YMR058W, strain fet3, stronger effect = lower value 0.98 | locus YMR125W, strain sto1, stronger effect = lower value 0.982 | locus YMR129W, stronger effect = lower value 0.99 | locus YMR205C, strain PFK2, stronger effect = lower value 0.963 | locus YMR231W, strain pep5, stronger effect = lower value 0.99 | locus YNL071W, strain lat1, stronger effect = lower value 0.986 | locus YNL183C, strain NPR1, stronger effect = lower value 0.958 | locus YNL209W, strain ssb2, stronger effect = lower value 0.988 | locus YNL248C, strain rpa49, stronger effect = lower value 0.994 | locus YNL322C, strain KRE1 (second series), stronger effect = lower value 0.988 | locus YNR049C, strain mso1, stronger effect = lower value 0.975 | locus YOR001W, strain rrp6, stronger effect = lower value 0.993 | locus YOR070C, strain gyp1, stronger effect = lower value 0.986 | locus YOR080W, strain dia2, stronger effect = lower value 0.996 | locus YOR083W, strain WHI5, stronger effect = lower value 0.995 | locus YOR106W, strain vam3, stronger effect = lower value 0.976 | locus YOR231W, strain MKK1, stronger effect = lower value 0.973 | locus YOR265W, strain rbl2, stronger effect = lower value 1 | locus YOR270C, strain vph1, stronger effect = lower value 0.949 | locus YOR290C, strain snf2, stronger effect = lower value 0.986 | locus YPL051W, strain arl3, stronger effect = lower value 0.995 | locus YPL078C, strain atp4, stronger effect = lower value 0.976 | locus YPL106C, strain sse1, stronger effect = lower value 0.916 | locus YPL240C, strain hsp82, stronger effect = lower value 0.997 | locus YPL256C, strain CLN2, stronger effect = lower value 0.981
